Results published in PubChem BioAssay AID2625 (National Center for Advancing Translational Sciences (NCATS), 2010).
Records with an inconclusive call do not appear. Calls of active or inactive are those of the source. Calls come from the whole dose curve; as a rule, active = well fitted curve in the direction sought with a large enough effect; inconclusive = small, poorly fitted or top-dose-only effect, or effect the other way, or another doubt; inactive = no such curve, though single readings can be large or run the other way.

Target: Pyruvate kinase PKLR (Homo sapiens) (UniProt P30613)
Sequence (P30613 whole entry, looked up): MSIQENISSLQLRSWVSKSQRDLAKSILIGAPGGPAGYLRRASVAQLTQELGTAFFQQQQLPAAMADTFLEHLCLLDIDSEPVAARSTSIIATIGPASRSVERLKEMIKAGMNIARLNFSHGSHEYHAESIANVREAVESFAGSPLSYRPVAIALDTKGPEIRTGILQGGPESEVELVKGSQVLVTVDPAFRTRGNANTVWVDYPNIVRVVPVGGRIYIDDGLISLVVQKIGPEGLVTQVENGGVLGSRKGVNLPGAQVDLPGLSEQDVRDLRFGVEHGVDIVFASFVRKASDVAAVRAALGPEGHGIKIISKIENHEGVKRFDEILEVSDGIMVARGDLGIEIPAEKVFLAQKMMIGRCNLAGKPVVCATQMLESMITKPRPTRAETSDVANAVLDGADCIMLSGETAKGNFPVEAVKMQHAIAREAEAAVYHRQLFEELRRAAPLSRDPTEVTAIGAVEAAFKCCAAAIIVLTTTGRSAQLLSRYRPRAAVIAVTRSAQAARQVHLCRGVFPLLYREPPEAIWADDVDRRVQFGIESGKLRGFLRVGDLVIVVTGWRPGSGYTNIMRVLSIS
Assay: Secondary LDH Assay for Activators of Human Liver Pyruvate Kinase: for Probe SAR
Conditions: purified hPK-L, LDH-coupled NADH fluorescence kinetic; series mostly up to 58.2 µM
Description: NIH Chemical Genomics Center [NCGC]
Matthew G. Vander Heiden, M.D., Ph.D. [Harvard Medical School, 77 Avenue Louis Pasteur, Boston, MA 02115]
Human pyruvate kinase liver (hPK-L)enzyme was supplied as a highly purified (>95% pure) preparation from Harvard Medical School and a secondary assay was used to evaluate compounds. This assay couples the formation of pyruvate from hPK-R using lactate dehydrogenase (LDH) and NADH. The depletion of NADH is followed in a fluorescent-based kinetic assay that follows the formation of pyruvate to lactate, as catalyzed LDH. Pyruvate kinase substrates, PEP and ADP, were present in the assay at 0.1 mM and 4 mM respectively. In this kinetic assay initial rates were determined by following the fluorescence of NADH depletion.
NCGC Assay Protocol Summary:
Three uL of substrate mix (final concentration, 50 mM Tris-Cl pH 8.0, 200 mM KCl, 15 mM MgCl2, 0.1 mM PEP, 4.0 mM ADP, and 0.2 mM NADH) was dispensed into black-solid 1536 well plates. 23 nL of compounds were delivered by a pin tool and 1 uL of enzyme mix (final concentrations, 10 nM hPK-L and 1 uM of LDH) was added. Plates were immediately placed in ViewLux (Perkin Elmer) and NADH fluorescence was determined at 30 second exposure intervals for between 3 and 6 minutes. Data were normalized to the uninhibited and EC100 activation using known activators such as fructose-bis-phosphate.

outcome, inactive:
CNc1cccc(S(=O)(=O)N2CCCN(S(=O)(=O)c3ccc4c(c3)OCCO4)CC2)c1, Cc1ccc(NS(=O)(=O)c2ccc3[nH]c(=O)[nH]c3c2)cc1C, O=C1CCc2cc([S+](=O)([O-])NC3CCOCC3)ccc2N1, Cc1ccc(NS(=O)(=O)c2cc3c(cc2Br)NC(=O)CO3)cc1C, CN(C)c1cccc(S(=O)(=O)N2CCCN(S(=O)(=O)c3ccc4c(c3)OCCO4)CC2)c1, CSc1cc2c(s1)c1cnn(Cc3cccc(N)c3)c(=O)c1n2C, O=C1c2ccccc2C(=O)N1c1ccc2ccccc2n1, Cc1ccc(NS(=O)(=O)c2cc3c(cc2N2CCCCC2)NC(=O)CC3)cc1C, O=C1CCc2cc(S(=O)(=O)Nc3cccc(Br)c3)ccc2N1, Cc1c(Cl)cccc1NS(=O)(=O)c1cc2c(cc1Cl)CCC(=O)N2, Cc1ccc(OC2=NS(=O)(=O)c3ccccc32)cc1, O=C1CCc2cc(S(=O)(=O)Nc3cccc(F)c3)ccc2N1, CN=c1nc(-c2ccccc2)n(-c2ccccc2)s1, Cc1ccc(NS(=O)(=O)c2ccc3c(ccn3C)c2)cc1C, O=C1c2ccccc2C(=O)N1c1cccc2cccnc12, O=C1CCc2cc(S(=O)(=O)Nc3ccc(-c4ccccc4)cc3)ccc2N1, COc1ccc(S(=O)(=O)Nc2ccc(C)c(C)c2)cc1, Cc1ccc(NS(=O)(=O)c2cc3c(cc2Cl)NC(=O)C3)cc1C, Cc1ccc(N[S+](=O)([O-])c2cc3c(cc2CCc2ccccc2)NC(=O)CO3)cc1C, Cc1ccc(NS(=O)(=O)c2ccc3c(c2)CCO3)cc1C, COc1ccccc1OC1=NS(=O)(=O)c2ccccc21, COc1ccc(OC2=NS(=O)(=O)c3ccccc32)cc1, Cc1ccc(NS(=O)(=O)c2cc3c(cc2C)OCC(=O)N3)cc1C, O=C1c2ccccc2C(=O)N1c1ccc(O)cc1, Cc1cccc(OC2=NS(=O)(=O)c3ccccc32)c1, O=C1CCc2cc(S(=O)(=O)Nc3cc(F)cc(Cl)c3)c(F)cc2N1, Cc1ccc(NS(=O)(=O)c2cc3c(cc2-c2ccsc2)NC(=O)CO3)cc1C, O=C1CCc2cc(S(=O)(=O)Nc3ccc(Cl)c(Cl)c3)c(F)cc2N1, O=C1CCc2cc(S(=O)(=O)Nc3ccccn3)ccc2N1, Cc1ccc(-c2nc3ccc(Cl)cn3c2Nc2ccccc2)o1, Cc1ccc(NS(=O)(=O)c2cc3c(cc2N(C)C)NC(=O)CC3)cc1C, O=S1(=O)N=C(Oc2ccccc2Cl)c2ccccc21, Cc1ccc(NS(=O)(=O)c2ccc3c(c2)CCC(=O)N3)cc1F, Cc1ccccc1OC1=NS(=O)(=O)c2ccccc21, O=C1CCc2cc(S(=O)(=O)Nc3ccc(F)c(Cl)c3)ccc2N1, O=C1NS(=O)(=O)c2ccccc21, Cc1ccn2c(NC3CCCCC3)c(-c3ccc(C)o3)nc2c1, O=C1CCc2cc(S(=O)(=O)Nc3ccc4ccccc4c3)ccc2N1, Cc1ccc(NS(=O)(=O)c2cc3c(cc2-c2ccccc2)NC(=O)CO3)cc1C, Cc1ccc(NS(=O)(=O)c2ccc(-c3ccccc3)cc2)cc1C
